From PubChem BioAssay AID651956 (Broad Institute, 2012)
Potency and affinity values are given separately. Results filed as inconclusive are left out. A call without a number means that no potency is given here. Calls of active or inactive are those of the source.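 How the source made its calls: active means in every test run, a fitted half-maximal concentration for signal decrease at or below twice the highest tested concentration; inconclusive means runs disagree, flat 30 to 70% decrease, or poor fit; inactive means the rest.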

test: activation of miR-122 Renilla sensor silencing – cell-based, Huh7 psiCHECK-miR122, Renilla luciferase, cherry-picked, dose response (AID 651956); settings: Huh7 psiCHECK-miR122 Renilla luciferase reporter, 48 h; series mostly up to 35 µM

Structure (SMILES)	outcome
CCCCc1cc(=O)oc2cc(C)cc(OC(C)C(=O)O)c12 (centres undefined)	inactive
COc1ccc(-c2c(-c3ccccc3)c(C(=O)C(=O)NCCCN(C)C)n3ccc4cc(OC)c(OC)cc4c23)cc1OC	inactive
CN1CCN(C(=O)C[C@H]2CC[C@@H]3[C@H](COc4ccc(NC(=O)c5cccs5)cc4C(=O)N3C)O2)CC1	inactive
C[C@@H]1CN([C@@H](C)CO)S(=O)(=O)c2ccc(C3=CCCCC3)cc2O[C@@H]1CN(C)C(=O)Nc1ccc2c(c1)OCO2	inactive
CCNC(=O)Nc1ccc2c(c1)C(=O)N(C)[C@H]1CC[C@H](CC(=O)NCc3ccccc3F)O[C@H]1CO2	inactive
CC(C)c1ccc(CNC(=O)CSCC(=O)Nc2ccc3ccccc3c2)cc1	inactive
CCCNC(=O)N1[C@@H]2CN(C(=O)c3ccccc3)c3ccccc3[C@@H]2[C@@H]1CO	inactive
CN1C(=O)c2cc(NC(=O)c3ccccc3F)ccc2OC[C@H]2O[C@@H](CC(=O)NCc3ccc4c(c3)OCO4)CC[C@@H]21	inactive
O=C(NC[C@@H]1[C@H](c2ccccc2)[C@@H](CO)N1Cc1cccnc1)c1ccccn1	inactive
CCC(=O)N1[C@H](CO)[C@H](c2ccccc2)[C@@H]1CN(C(C)C)S(C)(=O)=O	inactive
CN1C(=O)c2cc(NS(=O)(=O)c3cccc(F)c3)ccc2OC[C@H]2O[C@@H](CC(=O)NCCN3CCCCC3)CC[C@H]21	inactive
COc1cccc(NC(=O)C[C@@H]2CC[C@@H]3[C@@H](COc4ccc(NS(=O)(=O)c5cccc(F)c5)cc4C(=O)N3C)O2)c1	inactive
CN1C(=O)c2cc(NC(=O)c3ccc4c(c3)OCO4)ccc2OC[C@@H]2O[C@@H](CC(=O)O)CC[C@@H]21	inactive
O=C(Nc1ccccc1)N1C[C@@H]2[C@H](c3ccccc31)[C@H](CO)N2Cc1cocn1	inactive
COc1ccccc1CNc1nc(Nc2ccccc2Cl)c2sccc2n1	inactive
COc1ccc(CC(NC(C)=O)C(=O)N2CCN(C(=O)N(C(C)C)C(C)C)CC2)cc1 (centres undefined)	inactive
NS(=O)(=O)c1ccc(Nc2nc(-c3cccnc3)cs2)cc1	inactive
CN(C)CCNC(=O)C1CC(=O)N(c2ccc(F)c(Cl)c2)C1 (centres undefined)	inactive
C/C=C/c1ccc([C@H]2[C@@H](CO)N(C(=O)C3CC3)[C@H]2CNC(=O)NC(C)C)cc1	inactive
CN1C(=O)c2cc(NC(=O)c3cccs3)ccc2OC[C@@H]2O[C@@H](CC(=O)NCCN3CCCCC3)CC[C@@H]21	inactive

Structure (SMILES)	outcome
CN(C(=O)c1ccccc1Cl)C1CCCCC1	inactive
CCN(C[C@H]1N[C@@H](CO)[C@@H]1c1ccc(C2=CCCC2)cc1)C(=O)c1ccncc1	inactive
C[C@H]1CN([C@@H](C)CO)S(=O)(=O)c2ccc(C3=CCCC3)cc2O[C@H]1CN(C)Cc1cccnc1	inactive
COc1ccc(NC(=O)Cn2nnc(C(=O)NCc3ccccc3OC)c2N)cc1Cl	inactive
COCC(=O)Nc1ccc2c(c1)C(=O)N(C)[C@@H]1CC[C@@H](CC(=O)OC)O[C@@H]1CO2	inactive
CCCNC(=O)Nc1ccc2c(c1)C(=O)N(C)[C@@H]1CC[C@H](CC(=O)NCC3CCCCC3)O[C@H]1CO2	inactive
COCC(=O)Nc1ccc2c(c1)C(=O)N(C)[C@@H]1CC[C@H](CC(=O)NCCCN(C)C)O[C@H]1CO2	inactive
CC#CCCCC(=O)Nc1ccccc1C(=O)O	inactive
N#Cc1cccc(NC(=O)Nc2cccs2)c1	inactive
CN1C(=O)c2cc(NC(=O)c3cccs3)ccc2OC[C@@H]2O[C@@H](CC(=O)O)CC[C@@H]21	inactive
CCCNC(=O)C[C@H]1CC[C@H]2[C@@H](COc3ccc(NC(=O)c4cc(F)cc(F)c4)cc3C(=O)N2C)O1	inactive
Cc1cc(C)cc(NC(=O)c2ccc(CSc3nnc(C)s3)cc2)c1	inactive
C/C=C/c1ccc([C@@H]2[C@@H](CN(C(=O)COC)C(C)C)N(C(C)=O)[C@H]2CO)cc1	inactive
CC(C)C(=O)Nc1ccc2c(c1)C(=O)N(C)[C@H]1CC[C@H](CC(=O)NCCc3ccccc3)O[C@H]1CO2	inactive
COCC(=O)Nc1ccc2c(c1)C(=O)N(C)[C@@H]1CC[C@H](CC(=O)Nc3cn(C)nc3C)O[C@H]1CO2	inactive
C[C@@H]1CN([C@@H](C)CO)S(=O)(=O)c2ccc(/C=C/c3ccccc3)cc2O[C@@H]1CN(C)C(=O)NC1CCCCC1	inactive
CC(=O)N1[C@H](CN(C(=O)c2ccc(F)cc2)C(C)C)[C@@H](c2ccccc2)[C@@H]1CO	inactive
O=C(COC(=O)Cc1ccc(S(=O)(=O)N2CCOCC2)s1)Nc1ccc2c(c1)OCO2	inactive
COc1ccc(-c2c(C(C)=O)c(C)nc3sc4c(c23)NC(c2ccccc2)NC4=O)cc1 (centres undefined)	inactive
